Dicer inh = blocks human Dicer maturation of pre-miR-21. z-score at 25 µM. cat-ELCCA pre-miR-21 Dicer processing, chemiluminescence; stronger effect = higher value. 47,000 tested, 6% active; in the data active = z-score above about 3, passing the limit was not always enough;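 note: plate controls were vehicle for no effect and no enzyme for full effect; higher signal means more uncleaved substrate so more Dicer inhibition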
Numbers without * were called inactive. Many of the other results were omitted from the sample, so hits are more common in it than they were.

What do the screens show for `Cc1ccc(/C(O)=C2\C(=O)C(=O)N(CCCn3ccnc3)C2c2ccco2)cc1` (centres undefined)?
Dicer inh: 0.48

How did COC(=O)c1cc([N+](=O)[O-])ccc1NC(C)=O do in these assays?
Dicer inh: 0.17

Results for Nc1ncnc2c1nc(N/N=C/c1ccncc1)n2[C@H]1O[C@@H](CO)[C@H](O)[C@@H]1O ?
Dicer inh: 0.89

Results for O=C(Cc1cccc2ccccc12)Nc1ccc2nccnc2c1 ?
Dicer inh: -0.91

How did c1ccc2[nH]c(-c3ccc(-c4nc5ccccc5o4)cc3)nc2c1 do in these assays?
Dicer inh: 0.34

What do the screens show for `Fc1cccc(Cl)c1Cn1nnc(-c2ccccc2C(F)(F)F)n1`?
Dicer inh: 3.1*

Results for COC(=O)Cn1cc(C(=O)c2ccccc2)c2ccccc21 ?
Dicer inh: 3.6*

How did O=S(=O)(Nc1ccc(S(=O)(=O)Nc2ncccn2)cc1)c1ccc(F)cc1 do in these assays?
Dicer inh: 0.39

Results for Cc1cc(Nc2ccccc2C)c2cccc(C)c2n1 ?
Dicer inh: -1.1

How did O=c1cc(-c2cc(Br)cc3c2OCOC3)oc2ccccc12 do in these assays?
Dicer inh: 3.5*

How did O=C(O)C1=CS[C@@H]2/C(=C\c3cnc4n3CCOC4)C(=O)N12 do in these assays?
Dicer inh: -0.23

How did Cc1ccc(CC2CC(=O)N(c3ccncc3)C2=O)cc1 (centres undefined) do in these assays?
Dicer inh: -0.31

Results for Cc1ccc(S(=O)(=O)Nc2cc(Cl)c(O)cc2C)cc1 ?
Dicer inh: 4.3*

What do the screens show for `O=[N+]([O-])c1ccc(Sc2cc(Cl)ccc2Cl)nc1`?
Dicer inh: 4.7*

What do the screens show for `N#C/C(=N\Nc1ccc(F)cc1)C(=O)NCC1CCCO1` (centres undefined)?
Dicer inh: 3.8*

How did COCCOC(=O)C1=C(C)NC2=C(C(=O)CC(C)(C)C2)C1c1ccc(OC)c(OC)c1 (centres undefined) do in these assays?
Dicer inh: 3.7*

Results for O=C(NCCCCCCNC(=O)NCc1ccccc1)NCc1ccccc1 ?
Dicer inh: -0.41

How did O=c1c2ccccc2c(-c2cccs2)nn1-c1ccccc1 do in these assays?
Dicer inh: -0.11

How did Cc1ccc(Cc2cc(-c3ccc(C)cc3)n[nH]c2=O)cc1 do in these assays?
Dicer inh: -0.37

Results for O=C(O)c1cc([N+](=O)[O-])ccc1Sc1ccc([N+](=O)[O-])cc1C(=O)O ?
Dicer inh: -0.05

How did Cc1sc2ncnc(SCC(=O)OCC(C)C)c2c1C do in these assays?
Dicer inh: -0.2

What do the screens show for `COc1ccc(C2CC(=O)C3=C(C2)NC(C)=C(C(=O)OCC(C)C)C3c2ccc3c(c2)OCO3)cc1` (centres undefined)?
Dicer inh: -0.15

How did FC(F)(F)c1ccc(N2CCCN(c3ncnc4scc(-c5ccccc5)c34)CC2)nc1 do in these assays?
Dicer inh: -0.39

How did CCOC(=O)NC(Nc1ccccc1C(F)(F)F)(C(=O)OCC)C(F)(F)F (centres undefined) do in these assays?
Dicer inh: -0.62

What do the screens show for `CC(C)c1ccc(N2C=Nc3ccc(C(C)C)cc3C2)cc1`?
Dicer inh: 0.31

Results for COC(=O)c1cn(C(=O)c2ccco2)c2ccccc12 ?
Dicer inh: -0.78

What do the screens show for `CCOC(=O)c1cc(C#N)c(C)nc1N1CCN(S(=O)(=O)c2ccccc2)CC1`?
Dicer inh: -1.2

Results for COc1ccc(NC(=O)c2sc3nc4c(cc3c2N)CCC4)cc1 ?
Dicer inh: 1

How did O=C(O)c1cccc(-c2cccc(C(=O)O)c2)c1 do in these assays?
Dicer inh: 6.2*

How did Oc1c(C(Nc2ccccc2Cl)c2ccccn2)ccc2cccnc12 (centres undefined) do in these assays?
Dicer inh: 14

What do the screens show for `CCOC(=O)CSC(=S)NCc1ccc(F)cc1`?
Dicer inh: -0.64

What do the screens show for `CC(C)N(C(=O)c1ccccc1-c1ccccc1C(=O)N(C(C)C)C(C)C)C(C)C`?
Dicer inh: 1.2

How did O=C1c2ccccc2C(=O)N1CNc1ccc(Oc2ccccc2)cc1 do in these assays?
Dicer inh: 3.8*

What do the screens show for `Cc1noc(-c2ccco2)c1NC(=O)NN(C)C`?
Dicer inh: -0.41

What do the screens show for `O=C(Nc1ccc(OC(F)(F)F)cc1)Nc1cc2ccccc2s1`?
Dicer inh: 2.1

What do the screens show for `Cc1ccc(S(=O)(=O)N2CCN(S(=O)(=O)c3ccccc3)C2c2ccc(N(C)C)cc2)cc1` (centres undefined)?
Dicer inh: 2.1

What do the screens show for `C=CCOc1ccc(C2CC(=O)Nc3n[nH]c(-c4ccc(Cl)cc4)c32)cc1OC` (centres undefined)?
Dicer inh: -0.73

What do the screens show for `CCn1cnc2cc(NCc3ccco3)ccc21`?
Dicer inh: 1.6

How did CC(C)(C)c1ccc(OCc2ccc(C(=O)O)cc2)cc1 do in these assays?
Dicer inh: -1.3

Results for Cc1nc(=O)c(-c2ccccc2)c(C)n1CCc1c[nH]c2ccccc12 ?
Dicer inh: -1.1
